Measured values taken from PubChem BioAssay (NCI).
The panel holds about 79,000 compounds, 15% with a hit somewhere; the sample as a whole holds those more often. Active and inactive are the calls of the source. No stated cut-off is given here; in the data, active means growth inhibition above about 70%; inactive means the rest.

Assays:
[1] = NCI Yeast Anticancer Drug Screen. Data for the rad52 strain (AID 147);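 further: 0% = growth of vehicle-treated control cultures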; details: S. cerevisiae rad52 mutant growth inhibition, active compounds read high
Outline: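 Screen used a yeast mutant impaired in DNA repair. After compound exposure, growth was measured. Values reflect inhibition compared with vehicle-treated cells.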

[2] = NCI Yeast Anticancer Drug Screen. Data for the wt1 strain (AID 149);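 further: 0% = growth of vehicle-treated wt1 cultures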; details: S. cerevisiae wt1 strain (SPY 50644) growth inhibition, active compounds read high
Outline: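 Compounds are added to wt1 yeast cultures. Growth is then measured. Inhibition is expressed relative to vehicle-treated controls.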

[3] = NCI Yeast Anticancer Drug Screen. Data for the rad50EPP+ strain (AID 151);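 further: 0% = growth of vehicle-treated control cultures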; details: S. cerevisiae rad50 mutant strain, active compounds read high
Outline: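 Exposing the rad50EPP+ strain to each compound, growth was compared with vehicle-only cultures to give inhibition.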

[4] = NCI Yeast Anticancer Drug Screen. Data for the mgt1 strain (AID 153); details: S. cerevisiae mgt1 mutant growth inhibition, active compounds read high
Outline: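 Genetically defined yeast (mgt1) treated with compound; inhibition of growth expressed against vehicle-treated controls.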

[5] = NCI Yeast Anticancer Drug Screen. Data for the rad50 strain (AID 155);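 further: 0% = growth of vehicle-only cultures of the same strain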; details: S. cerevisiae rad50 strain growth inhibition, active compounds read high
Outline: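 Inhibition values express reduced yeast growth in compound-treated cultures relative to vehicle-treated controls.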

[6] = NCI Yeast Anticancer Drug Screen. Data for the mec2-1 strain (AID 157); details: S. cerevisiae mec2-1 strain, active compounds read high
Outline: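 Readout is yeast growth inhibition, normalised to vehicle-treated controls, in the mec2-1 strain exposed to compound.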

[7] = NCI Yeast Anticancer Drug Screen. Data for the rad14 strain (AID 159);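 further: 0% = growth of vehicle-treated control cultures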; details: S. cerevisiae rad14 strain growth inhibition, active compounds read high
Outline: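 A mutant yeast strain defective in DNA damage repair is treated with compound; inhibition of its growth is scored against untreated, vehicle-exposed cultures.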

[8] = NCI Yeast Anticancer Drug Screen. Data for the sgs1 mgt1 strain (AID 161);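 further: 0% = growth of cultures given vehicle only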; details: S. cerevisiae sgs1 mgt1 strain, active compounds read high
Outline: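 This yeast growth screen uses a strain with defined DNA-repair lesions; compound-treated growth is compared with vehicle-treated growth.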

[9] = NCI Yeast Anticancer Drug Screen. Data for the CLN2oe strain (AID 163);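 further: 0% = growth of vehicle-only control cultures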; details: S. cerevisiae CLN2oe strain, active compounds read high
Outline: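 Values reflect how much compound exposure reduced yeast growth, referenced to vehicle-exposed cells. Assay organism is a strain with a defined genetic change affecting cell-cycle control.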

[10] = NCI Yeast Anticancer Drug Screen. Data for the cln2 rad14 strain (AID 165);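 further: 0% = growth equal to vehicle treated cultures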; details: S. cerevisiae cln2 rad14 strain, active compounds read high
Outline: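 Relative to vehicle controls, growth inhibition of compound-treated cln2 rad14 yeast was recorded.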

[11] = NCI Yeast Anticancer Drug Screen. Data for the bub3 strain (AID 167); details: S. cerevisiae bub3 mutant strain, active compounds read high
Outline: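 Steps: expose the mutant yeast strain to compound; grow alongside vehicle-treated cultures; measure growth; express inhibition against the vehicle cultures.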

[12] = NCI Yeast Anticancer Drug Screen. Data for the wt2 strain (AID 169);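 further: 0% = growth of vehicle-treated yeast cultures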; details: S. cerevisiae wt2 strain growth inhibition, active compounds read high
Outline: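 Values express reduction in yeast growth under compound treatment, referenced to vehicle-treated cells.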

[13] = NCI Yeast Anticancer Drug Screen. Data for the mlh1 strain (AID 171);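 further: 0% = growth of vehicle-treated control cultures of the same strain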; details: S. cerevisiae mlh1 strain growth inhibition, active compounds read high
Outline: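 Steps: expose the defined-mutant yeast strain to compound; expose a parallel culture to vehicle; measure growth; express compound effect as inhibition relative to the vehicle culture.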

[14] = NCI Yeast Anticancer Drug Screen. Data for the sgs1 strain (AID 173);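 further: 0% = growth of vehicle-only control cultures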; details: S. cerevisiae sgs1 mutant, active compounds read high
Outline: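 Treat defined-mutant yeast with compound; measure growth; calculate inhibition relative to vehicle-treated cells.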

[15] = NCI Yeast Anticancer Drug Screen. Data for the mlh1 rad18 strain (AID 175); details: S. cerevisiae mlh1 rad18 strain growth inhibition, active compounds read high
Outline: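 Test agents were incubated with a yeast strain of defined genotype (DNA damage repair defect). Inhibition of growth was derived by comparison with vehicle-exposed cultures.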

[16] = NCI Yeast Anticancer Drug Screen. Data for the rad18 strain (AID 177); details: S. cerevisiae rad18 mutant growth inhibition, active compounds read high
Outline: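 A genetically defined yeast mutant impaired in DNA damage repair was treated with test compounds, then its growth was measured against cultures receiving vehicle alone.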

[17] = at 5.0 µM (retest, dose inferred, filed as 0.5)
[18] = at 50.0 µM (retest, dose inferred, filed as 5.0)

Measured: growth inhibition

CCCCCCNCCCNc1c2cc(OC)ccc2nc2cccc([N+](=O)[O-])c12
active: [1]; at 11.0 µM 73% | [1]; at 33.0 µM 93% | [1]; at 100.0 µM 97% | [2]; at 100.0 µM 96% | [3]; at 100.0 µM 92% | [4]; at 33.0 µM 81% | [4]; at 100.0 µM 98% | [5]; at 33.0 µM 92% | [5]; [18] 97% | [5]; at 50.0 µM 94.6% | [5]; at 100.0 µM 96% | [6]; at 11.0 µM 73% | [6]; at 33.0 µM 94% | [6]; [18] 98% | [6]; at 50.0 µM 96.4% | [6]; at 100.0 µM 99% | [7]; at 11.0 µM 96% | [7]; at 33.0 µM 99% | [7]; at 100.0 µM 99% | [8]; [17] 88% | [8]; [18] 97% | [8]; at 50.0 µM 95.7% | [9]; at 100.0 µM 96% | [10]; [17] 77% | [10]; [18] 99% | [10]; at 50.0 µM 98.8% | [11]; [18] 96% | [11]; at 50.0 µM 92.7% | [11]; at 100.0 µM 95% | [12]; at 33.0 µM 81% | [12]; at 100.0 µM 98% | [13]; at 33.0 µM 86% | [13]; at 100.0 µM 98% | [14]; at 11.0 µM 88% | [14]; at 33.0 µM 95% | [14]; at 100.0 µM 98% | [15]; [17] 73% | [15]; [18] 97% | [15]; at 50.0 µM 97.2% | [16]; at 1.2 µM 89% | [16]; at 3.7 µM 93% | [16]; at 11.0 µM 93% | [16]; at 33.0 µM 95% | [16]; at 100.0 µM 98%
inactive: [1]; at 1.2 µM 8% | [1]; at 3.7 µM 25% | [2]; at 1.2 µM 1% | [2]; at 3.7 µM 1% | [2]; at 11.0 µM 9% | [2]; at 33.0 µM 59% | [3]; at 1.2 µM 2% | [3]; at 3.7 µM 5% | [3]; at 11.0 µM 20% | [3]; at 33.0 µM 60% | [4]; at 1.2 µM 0% | [4]; at 3.7 µM 0% | [4]; at 11.0 µM 10% | [5]; at 1.2 µM 5% | [5]; at 3.7 µM 15% | [5]; [17] 35% | [5]; at 11.0 µM 66% | [6]; at 1.2 µM -1% | [6]; at 3.7 µM 4% | [6]; [17] 9% | [7]; at 1.2 µM 7% | [7]; at 3.7 µM 55% | [9]; at 1.2 µM -8% | [9]; at 3.7 µM -13% | [9]; at 11.0 µM -9% | [9]; at 33.0 µM 53% | [11]; at 1.2 µM -6% | [11]; at 3.7 µM -13% | [11]; [17] -3% | [11]; at 11.0 µM -18% | [11]; at 33.0 µM 34% | [12]; at 1.2 µM 0% | [12]; at 3.7 µM 0% | [12]; at 11.0 µM 12% | [13]; at 1.2 µM 4% | [13]; at 3.7 µM 2% | [13]; at 11.0 µM 16% | [14]; at 1.2 µM 21% | [14]; at 3.7 µM 65%

CN(N=O)C(=O)Nc1ccc(C(=O)O)cc1
inactive: [1]; at 1.2 µM 1% | [1]; at 3.7 µM 3% | [1]; at 11.0 µM 8% | [1]; at 33.0 µM 29% | [1]; at 100.0 µM 62% | [2]; at 1.2 µM -2% | [2]; at 3.7 µM -3% | [2]; at 11.0 µM -2% | [2]; at 33.0 µM -2% | [2]; at 100.0 µM 2% | [3]; at 1.2 µM -1% | [3]; at 3.7 µM 0% | [3]; at 11.0 µM 3% | [3]; at 33.0 µM 12% | [3]; at 100.0 µM 31% | [4]; at 1.2 µM 0% | [4]; at 3.7 µM 3% | [4]; at 11.0 µM 15% | [4]; at 33.0 µM 28% | [4]; at 100.0 µM 36% | [5]; at 1.2 µM 2% | [5]; at 3.7 µM 11% | [5]; [17] 12% | [5]; at 11.0 µM 19% | [5]; at 33.0 µM 44% | [5]; [18] 68% | [5]; at 50.0 µM 65.3% | [6]; at 1.2 µM -10% | [6]; at 3.7 µM 1% | [6]; [17] -8% | [6]; at 11.0 µM -6% | [6]; at 33.0 µM -7% | [6]; [18] 37% | [6]; at 50.0 µM 7.8% | [6]; at 100.0 µM 19% | [7]; at 1.2 µM -4% | [7]; at 3.7 µM 6% | [7]; at 11.0 µM -1% | [7]; at 33.0 µM 2% | [7]; at 100.0 µM 8% | [8]; [17] 43% | [8]; at 50.0 µM 62.6% | [9]; at 1.2 µM -4% | [9]; at 3.7 µM -3% | [9]; at 11.0 µM -6% | [9]; at 33.0 µM -9% | [9]; at 100.0 µM -1% | [10]; [17] -45% | [10]; [18] -4% | [10]; at 50.0 µM 2.05% | [11]; at 1.2 µM -14% | [11]; at 3.7 µM -8% | [11]; [17] -16% | [11]; at 11.0 µM -5% | [11]; at 33.0 µM -9% | [11]; [18] 6% | [11]; at 50.0 µM -14.2% | [11]; at 100.0 µM -8%
active: [5]; at 100.0 µM 77% | [8]; [18] 80%
